Screening results as filed in PubChem.
S1P4 antagonist: human S1P4 receptor antagonism; O95977; S1P4-expressing cells, antagonist mode, reporter read-out; inhibition, % at 4.98 µM; 220,000 compounds, 0.26% hits; AID 1510; in the data active = inhibition above about 29%;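 also: 0% = wells stimulated with agonist and 100% = vehicle wells without agonist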
Target sequence (O95977 whole entry, looked up): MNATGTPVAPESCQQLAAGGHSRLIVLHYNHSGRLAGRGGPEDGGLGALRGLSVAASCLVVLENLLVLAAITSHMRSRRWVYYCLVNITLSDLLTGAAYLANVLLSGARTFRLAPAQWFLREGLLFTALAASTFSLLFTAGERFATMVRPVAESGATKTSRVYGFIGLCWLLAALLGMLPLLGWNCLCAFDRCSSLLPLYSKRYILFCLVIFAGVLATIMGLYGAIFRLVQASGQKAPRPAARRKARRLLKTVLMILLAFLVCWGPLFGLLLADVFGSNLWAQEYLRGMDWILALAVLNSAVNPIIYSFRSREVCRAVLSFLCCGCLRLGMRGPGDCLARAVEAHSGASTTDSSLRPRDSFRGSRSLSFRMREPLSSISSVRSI
Hsp70 activator: switches on Hsp70 transcription; HeLa Hsp70 promoter luciferase reporter, luminescence; scaled: vehicle 0, proteasome-inhibitor control 100%; AID 1203; activation, % at 10 µM; 200,000 compounds, 0.04% hits;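 active = activation above the mean across all tested compounds plus 3 SD, cutoff set per campaign, cut at about 5.5% in these data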;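 also: 100% = MG132 at 30 µM as the positive control and 0% = DMSO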
CHOP inh: inhibitors of CHOP induction in ER stress response; inhibition, % at 10 µM; CHO-K1 CHOP-promoter luciferase, tunicamycin-induced, 15-18 h; 220,000 compounds, 3.8% hits;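 active = compounds that reduced the stress-induced luciferase reporter signal by more than about 70% of percent inhibition, limit read from the data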;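 also: 0% = tunicamycin plus vehicle and 100% = wells without tunicamycin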
S1P4 ag: agonists of human S1P4 receptor; S1P4-expressing cell line, agonist reporter assay; activation, % at 4.98 µM; AID 1509; O95977; 220,000 compounds, 0.35% hits; in the data active = activation above about 11%;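 also: 0% = DMSO vehicle and 100% = reference agonist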
CHOP inh conf: confirmation of CHOP induction inhibitors. shares compounds with CHOP inh. CHO-CHOP promoter luciferase reporter, tunicamycin-induced, luminescence. inhibition, % at 10 µM. 2,100 compounds, 45% hits. AID 504437;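 active = mean of three repeat readings of reporter signal inhibition above a set limit, cut at about 70% in these data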;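 also: 0% = tunicamycin plus vehicle and 100% = wells lacking tunicamycin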
* = called active by the depositor; . = no result shown. Hits are enriched below; roughly 4.2% of the tested compounds scored in any of these assays.

SMILES | S1P4 antagonist | Hsp70 activator | CHOP inh | S1P4 ag | CHOP inh conf
O=c1c2ccccc2c(C=Nc2cccc(O)c2)c(O)n1-c1ccc2c(c1)OCO2 | -20 | 0 | 107* | 2 | 16
O=C(Cc1csc(Nc2nc(=S)[nH]c3ccccc23)n1)NCCCN1CCN(c2ccccc2F)CC1 | -15 | 0 | 105* | 3 | 85*
Cc1nn(C(C)(C)C)c(C)c1/C=N/OC(=O)Nc1ccc(Cl)cc1 | -9 | . | 99* | -1 | 117*
CCOC(=O)c1ccc(N=Cc2nc(-c3ccccc3)oc2OC(C)=O)cc1 | -28 | 1 | 106* | 3 | -19
Cc1ccc(N/N=C(/Sc2nnnn2-c2ccccc2)C(=O)c2ccccc2)cc1 | -3 | 0 | 1 | 0 | .
COc1cccc(NC(=O)Nc2ccncc2)c1 | -5 | 0 | -4 | -1 | .
Cc1ccc(C(c2c(C)nn(-c3ccccc3)c2N)c2c(C)nn(-c3ccccc3)c2N)cc1 | -5 | 0 | 51 | -1 | .
Cn1cc2c(=O)n(/N=C/c3ccccc3)cnc2n1 | -2 | 0 | -20 | 1 | .
CC(C)(C)c1nnc(N/N=C/c2cc(Br)ccc2O)n(N)c1=O | -28 | 0 | 106* | 3 | 118*
CCCCCCOc1ccc(N2C(=O)CC(N3CCN(CCN=CC4=C(O)CC(C)(C)CC4=O)CC3)C2=O)cc1 (stereo unspecified) | 6 | 0 | 37 | 1 | .
Cn1c(=O)n(Cc2ccc(F)cc2)c(=O)c2c1nc1n2CCCN1C1CCCCC1 | -5 | 0 | 103* | -1 | 26
Cc1oc(-c2ccccc2F)nc1CS(=O)(=O)CC(=O)N1CCOCC1 | -3 | 0 | 29 | 0 | .
CCCCn1c(O)c(N=NC(=O)c2ccco2)c2ccccc21 | -15 | 0 | 46 | 2 | .
CCCCCc1cc(=O)oc2c(C(CCN3CCCC3)c3ccc(N(C)C)cc3)c(OC)cc(OC)c12 (stereo unspecified) | . | . | 43 | . | .
CCN(CC)S(=O)(=O)c1ccc(-c2nnc(SCC(=O)c3ccc(OC)cc3)o2)cc1 | -3 | 0 | 1 | -2 | .
O=C1OC(c2ccccc2)C2(CCCC2)C(=O)C12CCCC2 (stereo unspecified) | -6 | 0 | 57 | 2 | .
O=C1C(=O)c2ccc(-c3ccccc3)cc2-c2ccccc21 | 13 | 0 | 109* | -1 | 140*
Cc1ccccc1CC1(CO)CCCN(C(=O)c2ccccc2Cl)C1 (stereo unspecified) | -10 | 0 | 3 | 1 | .
Cc1ccc(/C=C2\SC(=S)N(CCCC(=O)Nc3ccccn3)C2=O)cc1 | -14 | -1 | 111* | 1 | 114*
COc1cc([C@@H]2c3cc4c(cc3[C@H](O)[C@H]3COC(=O)[C@H]23)OCO4)cc(OC)c1OC | 18 | 0 | . | -3 | .
CSc1nnc([C@@H]2CCCN2C(=O)OC(C)(C)C)o1 | 1 | 0 | -1 | 0 | .
NC(=S)n1[nH]c(-c2ccc([N+](=O)[O-])cc2)c(N=Nc2ccc(O)cc2)c1=O | 1 | 0 | 107* | 0 | -20
COc1ccc(C)cc1NC(=O)CCS(=O)(=O)c1ccc2c(c1)CCN2C(C)=O | 0 | 0 | -4 | -1 | .
O=C(Nc1nnc(-c2ccc3c(c2)CCCC3)o1)c1c(F)cccc1F | -17 | 0 | 13 | 0 | .
O=C(Nc1nc(NC(=O)c2ccco2)n(-c2ccccc2)n1)c1ccccc1 | 6 | 0 | 106* | -2 | 60
SMILES | S1P4 antagonist | Hsp70 activator | CHOP inh | S1P4 ag | CHOP inh conf
CCOc1ccccc1N(CC(=O)Nc1c(C)n(C)n(-c2ccccc2)c1=O)S(=O)(=O)c1ccccc1 | 1 | 0 | 19 | 0 | .
CCOCCCNC(=O)/C(C#N)=C/c1ccc([N+](=O)[O-])o1 | 1 | 0 | 107* | 1 | 37
NC(=O)c1ccsc1NC(=O)c1coc2ccccc2c1=O | -16 | 1 | -10 | 1 | .
O=C(Nc1ccc(OC(F)F)c(Cl)c1)c1ccccn1 | -1 | 0 | -42 | 1 | .
O=C(Cn1cc(C(=O)c2ccco2)c2ccccc21)Nc1ccccc1F | -4 | 0 | 17 | 0 | .
CC(C)(C)c1cnnn1-c1ccc(C(=O)CCl)cc1 | -11 | 0 | 111* | 3 | -67
COC(=O)c1ccc2c(=O)n(NC(=O)C(c3ccccc3)c3ccccc3)c(=S)[nH]c2c1 | -7 | 0 | 102* | 3 | 31
C=C(C)COc1ccc(-c2[nH]ncc2-c2ccccc2OC)c(O)c1 | -6 | 0 | 106* | 0 | -36
Oc1c(Cl)cc(Cl)cc1CNc1ccc(Br)cn1 | -2 | 0 | 104* | 0 | -2
